Of roughly 8,800 targets only a part is listed; those with a hit were picked by preference. About 0.5% of all pairs of compound and target were hits.
Key:
Experiment in all cases: log2 fold change, soluble protein after heating vs DMSO (PISA); higher = thermal stabilisation; K562 lysate, 10 uM; active = over 0.2 and 3.5 SD of the protein, either way, in both replicates (recomputed)
[1] = compound: C#Cc1cccc(Nc2ncnc3cc(OCCOC)c(OCCOC)cc23)c1 [erlotinib]
Method in brief: (§1)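 Following dounce homogenisation of K562 pellets in PBS pH 7.4 with 1 mM MgCl2, crude extract at 1 mg/mL protein was incubated for 30 min with 10 μM compound. Aliquots were then heated for 3 min over 48°C-58°C and pooled, NP-40 was added to 0.5% at 4°C, and soluble protein was recovered as the supernatant at 21,000xg for 90 min. Channel-sum-equalised TMTpro 16plex LC-MS/MS quantified this protein. Each value, from duplicates, is a log-two fold change in thermal stability relative to solvent controls.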

[2] = compound: C/C(=N\NC(=O)C1=CC(=CC=C1)S(=O)(=O)N2CCOCC2)/C3=C(C=CC(=C3)Cl)O
Method in brief: as §1

[3] = compound: C1=CC(=CC=C1C2=NC3=C(N2)C=C(C=C3)C(=O)N)OC4=CC=C(C=C4)Cl
Method in brief: as §1

[4] = compound: C1=CC2=C(C=CC(=C2)/C=C\3/C(=O)NC(=NCC4=CC=CS4)S3)N=C1
Method in brief: as §1

[5] = compound: C1=CC2=NC=CN=C2C=C1/C=C/3\C(=O)NC(=O)S3
Method in brief: as §1

[6] = compound: C1=CC=C(C=C1)C2=NC(=C(N2)C3=CC=NC=C3)C4=CC(=C(C=C4)Cl)O
Method in brief: as §1

[7] = compound: C1=CC=C2C(=C1)C3=NNC4=CC=CC(=C43)C2=O
Method in brief: as §1

[8] = compound: C1CCN(C1)C(=O)NC2=CC=CC(=C2)NC3=NC=C(C(=N3)NCCC4=CN=CN4)Br
Method in brief: as §1

[9] = compound: C1CN(CCC1(CC2=CC=C(C=C2)Cl)N)C3=NC=NC4=C3C=CN4
Method in brief: as §1

[10] = compound: C1COCCN1CCN2C3=CC=CC=C3N=C2NC(=O)C4=CC(=CC=C4)[N+](=O)[O-] [IRAK-1-4 Inhibitor I]
Method in brief: as §1

[11] = compound: C=CC(=O)N1CCC[C@@H](n2nc(-c3ccc(Oc4ccccc4)cc3)c3c(N)ncnc32)C1 [ibrutinib]
Method in brief: as §1

[12] = compound: CC(=O)c1cnc2ccc(-c3cc(Cl)c(O)c(Cl)c3)nc2c1N[C@H]1CC[C@H](CN(C)C)CC1
Method in brief: as §1

[13] = compound: CC(C)(C)Cn1c(N)nc2ccc(-c3[nH]c(C(C)(C)C)nc3-c3ccc(F)cc3)nc21 [ralimetinib]
Method in brief: as §1

[14] = compound: CC(C)(O)CC(=O)NCCn1ccc2ncnc(Nc3ccc(Oc4cccc(C(F)(F)F)c4)c(Cl)c3)c21
Method in brief: as §1

[15] = compound: CC(C)C1=C2N=C(C=C(N2N=C1)NCC3=CC=CC=C3)NCCCCCCN
Method in brief: as §1

[16] = compound: CC1=C(C(CC(=O)N1)C2=CC=C(C=C2)C(F)(F)F)C(=O)NC3=C(C=C4C(=C3)C=NN4)F
Method in brief: as §1

[17] = compound: CC1=C(C2=C(C=C1)C(=O)C3=CC=CC=C3N2CCCN)C
Method in brief: as §1

[18] = compound: CC1=C(C=C(C=C1)NC(=O)C2=CC(=CC=C2)C(C)(C)C#N)NC3=CC4=C(C=C3)N=CN(C4=O)C
Method in brief: as §1

[19] = compound: CC1=C(C=C(C=C1)NC(=O)C2=CC(=CC=C2)N(C)C)NC(=O)C3=CC=C(C=C3)O
Method in brief: as §1

[20] = compound: CC1=CC=C(C=C1)SC2=C3C=C(SC3=CN=C2)C(=O)N
Method in brief: as §1

Measured: log2 fold change

PELO (UniProt Q9BRX2)
Chain of UniProt Q9BRX2 (Q9BRX2 whole entry, looked up): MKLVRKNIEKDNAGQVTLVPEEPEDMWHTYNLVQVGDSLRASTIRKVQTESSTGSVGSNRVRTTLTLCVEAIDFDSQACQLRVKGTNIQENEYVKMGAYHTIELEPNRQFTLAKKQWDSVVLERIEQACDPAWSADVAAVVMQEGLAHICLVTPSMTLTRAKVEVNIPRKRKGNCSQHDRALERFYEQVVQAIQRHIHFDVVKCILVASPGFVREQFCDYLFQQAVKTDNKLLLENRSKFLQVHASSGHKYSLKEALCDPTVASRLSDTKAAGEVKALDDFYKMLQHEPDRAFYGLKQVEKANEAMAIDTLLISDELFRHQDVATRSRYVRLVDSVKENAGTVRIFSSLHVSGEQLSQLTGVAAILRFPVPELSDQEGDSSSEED
inactive: [1] 0 | [2] -0.047 | [3] -0.058 | [4] -0.014 | [5] -0.002 | [6] 0 | [7] -0.038 | [8] -0.021 | [9] -0.049 | [10] 0 | [11] 0.034 | [12] -0.004 | [13] 0.04 | [14] -0.035 | [15] 0.005 | [16] -0.02 | [17] -0.012 | [18] -0.005 | [19] 0.001 | [20] 0.002

PPIL2 (UniProt Q13356)
Chain of UniProt Q13356 (Q13356 whole entry, looked up): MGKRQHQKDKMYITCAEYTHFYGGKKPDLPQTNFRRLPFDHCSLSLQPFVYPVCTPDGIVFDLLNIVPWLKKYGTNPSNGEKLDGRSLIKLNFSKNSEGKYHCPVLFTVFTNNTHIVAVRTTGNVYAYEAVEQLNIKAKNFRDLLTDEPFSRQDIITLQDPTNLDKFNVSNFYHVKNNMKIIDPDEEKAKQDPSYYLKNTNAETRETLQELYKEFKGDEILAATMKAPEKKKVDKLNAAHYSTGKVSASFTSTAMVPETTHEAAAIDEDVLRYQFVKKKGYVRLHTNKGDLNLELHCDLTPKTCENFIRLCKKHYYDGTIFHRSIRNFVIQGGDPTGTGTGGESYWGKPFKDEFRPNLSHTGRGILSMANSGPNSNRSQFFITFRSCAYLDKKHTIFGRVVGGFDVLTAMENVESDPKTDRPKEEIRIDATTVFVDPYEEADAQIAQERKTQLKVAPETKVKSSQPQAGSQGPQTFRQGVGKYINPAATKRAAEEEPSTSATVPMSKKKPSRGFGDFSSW
inactive: [1] -0.03 | [2] 0.02 | [3] 0.007 | [4] 0.021 | [5] -0.002 | [6] 0.039 | [7] -0.045 | [8] -0.036 | [9] 0.003 | [10] -0.016 | [11] -0.002 | [12] -0.003 | [13] 0.02 | [14] 0.025 | [15] 0.046 | [16] 0.011 | [17] -0.017 | [18] 0.033 | [19] 0.003 | [20] 0.005

PRKCSH (UniProt P14314)
Chain of UniProt P14314 (P14314 whole entry, looked up): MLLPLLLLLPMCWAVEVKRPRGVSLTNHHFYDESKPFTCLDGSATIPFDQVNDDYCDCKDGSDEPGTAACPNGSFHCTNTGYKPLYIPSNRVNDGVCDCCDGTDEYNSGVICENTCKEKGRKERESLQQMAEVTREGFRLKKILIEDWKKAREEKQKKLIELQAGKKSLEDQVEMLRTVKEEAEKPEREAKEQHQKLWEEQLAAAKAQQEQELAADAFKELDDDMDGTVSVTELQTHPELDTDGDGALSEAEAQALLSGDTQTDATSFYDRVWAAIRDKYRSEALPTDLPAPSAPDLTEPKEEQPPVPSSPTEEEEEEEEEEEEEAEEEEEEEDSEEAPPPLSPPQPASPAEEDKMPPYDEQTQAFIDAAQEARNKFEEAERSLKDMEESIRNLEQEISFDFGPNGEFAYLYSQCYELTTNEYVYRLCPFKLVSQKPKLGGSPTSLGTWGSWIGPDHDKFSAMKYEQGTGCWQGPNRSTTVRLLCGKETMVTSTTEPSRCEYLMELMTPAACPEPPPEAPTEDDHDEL
inactive: [1] -0.027 | [2] 0.013 | [3] 0.01 | [4] -0.012 | [5] -0.012 | [6] 0.023 | [7] 0.07 | [8] 0.027 | [9] -0.027 | [10] 0.005 | [11] -0.008 | [12] 0.01 | [13] 0.007 | [14] 0.019 | [15] -0.026 | [16] -0.004 | [17] 0.047 | [18] -0.057 | [19] 0.001 | [20] 0

PRAME (UniProt P78395)
Chain of UniProt P78395 (P78395 whole entry, looked up): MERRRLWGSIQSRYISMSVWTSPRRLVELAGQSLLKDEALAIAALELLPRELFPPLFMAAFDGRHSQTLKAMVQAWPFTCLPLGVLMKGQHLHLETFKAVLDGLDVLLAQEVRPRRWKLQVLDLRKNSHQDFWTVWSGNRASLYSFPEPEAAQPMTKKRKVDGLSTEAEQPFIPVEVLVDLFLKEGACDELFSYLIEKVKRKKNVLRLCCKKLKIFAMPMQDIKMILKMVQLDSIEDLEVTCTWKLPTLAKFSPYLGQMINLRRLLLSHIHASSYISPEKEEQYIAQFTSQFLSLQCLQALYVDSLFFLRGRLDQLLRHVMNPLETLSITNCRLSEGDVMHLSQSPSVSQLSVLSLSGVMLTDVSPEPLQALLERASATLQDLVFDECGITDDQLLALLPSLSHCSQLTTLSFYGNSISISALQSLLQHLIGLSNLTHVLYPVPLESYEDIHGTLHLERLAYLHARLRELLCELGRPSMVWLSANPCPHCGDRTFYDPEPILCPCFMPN
inactive: [1] 0.02 | [2] -0.056 | [3] -0.001 | [4] -0.027 | [5] -0.037 | [6] 0.013 | [7] -0.043 | [8] -0.004 | [9] 0.007 | [10] -0.008 | [11] 0.009 | [12] 0.029 | [13] 0.003 | [14] 0.005 | [15] 0.011 | [16] 0.015 | [17] 0.003 | [18] 0.006 | [19] 0.008 | [20] 0.002

PDCD6IP (UniProt Q8WUM4)
Chain of UniProt Q8WUM4 (Q8WUM4 whole entry, looked up): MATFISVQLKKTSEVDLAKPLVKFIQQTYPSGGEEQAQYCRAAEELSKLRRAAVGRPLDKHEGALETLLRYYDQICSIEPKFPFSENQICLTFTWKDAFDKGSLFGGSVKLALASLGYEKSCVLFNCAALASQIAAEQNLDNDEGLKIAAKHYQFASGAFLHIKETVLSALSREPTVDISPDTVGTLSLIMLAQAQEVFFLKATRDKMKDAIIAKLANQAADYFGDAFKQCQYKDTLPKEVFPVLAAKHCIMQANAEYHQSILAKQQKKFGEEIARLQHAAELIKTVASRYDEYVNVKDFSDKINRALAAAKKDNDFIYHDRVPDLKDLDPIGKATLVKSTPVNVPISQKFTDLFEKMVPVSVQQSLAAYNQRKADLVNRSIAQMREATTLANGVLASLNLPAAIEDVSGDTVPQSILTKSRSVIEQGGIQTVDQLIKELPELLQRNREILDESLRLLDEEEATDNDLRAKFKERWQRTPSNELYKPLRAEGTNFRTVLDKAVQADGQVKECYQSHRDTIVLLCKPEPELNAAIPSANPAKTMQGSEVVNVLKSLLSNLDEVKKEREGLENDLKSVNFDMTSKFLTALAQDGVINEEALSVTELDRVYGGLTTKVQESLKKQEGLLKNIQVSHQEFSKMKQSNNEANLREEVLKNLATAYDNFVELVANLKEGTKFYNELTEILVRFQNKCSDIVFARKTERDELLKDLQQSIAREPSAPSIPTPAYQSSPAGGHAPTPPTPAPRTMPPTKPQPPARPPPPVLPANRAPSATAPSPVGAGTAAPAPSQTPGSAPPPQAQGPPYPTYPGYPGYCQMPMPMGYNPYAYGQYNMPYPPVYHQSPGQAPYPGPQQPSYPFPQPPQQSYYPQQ
inactive: [1] -0.016 | [2] 0.021 | [3] -0.036 | [4] 0 | [5] 0.108 | [6] 0.03 | [7] 0.013 | [8] 0.07 | [9] 0.012 | [10] -0.094 | [11] -0.056 | [12] 0.042 | [13] -0.066 | [14] -0.004 | [15] 0.078 | [16] 0.009 | [17] 0.004 | [18] -0.037 | [19] 0.02 | [20] -0.03

PDAP1 (UniProt Q13442)
Chain of UniProt Q13442 (Q13442 whole entry, looked up): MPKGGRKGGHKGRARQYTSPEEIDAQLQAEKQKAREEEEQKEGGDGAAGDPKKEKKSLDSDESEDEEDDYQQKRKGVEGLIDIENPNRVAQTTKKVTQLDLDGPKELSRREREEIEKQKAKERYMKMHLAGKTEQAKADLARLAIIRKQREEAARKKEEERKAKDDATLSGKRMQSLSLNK
inactive: [1] -0.01 | [2] -0.022 | [3] 0.02 | [4] -0.005 | [5] 0.001 | [6] -0.007 | [7] 0.023 | [8] 0.016 | [9] -0.012 | [10] 0.026 | [11] -0.042 | [12] -0.012 | [13] -0.002 | [14] -0.065 | [15] 0.011 | [16] -0.046 | [17] 0.043 | [18] -0.015 | [19] -0.02 | [20] -0.008

PDF (UniProt Q9HBH1)
Chain of UniProt Q9HBH1 (Q9HBH1 whole entry, looked up): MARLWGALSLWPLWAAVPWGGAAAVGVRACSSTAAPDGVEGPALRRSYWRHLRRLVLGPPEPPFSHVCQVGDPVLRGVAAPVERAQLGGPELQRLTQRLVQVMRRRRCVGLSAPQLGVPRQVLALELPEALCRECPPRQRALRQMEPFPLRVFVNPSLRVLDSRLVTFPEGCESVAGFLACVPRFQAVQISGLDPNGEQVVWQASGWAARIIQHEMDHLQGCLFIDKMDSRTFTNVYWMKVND
inactive: [1] 0.033 | [2] 0.07 | [3] -0.072 | [4] 0.005 | [5] -0.066 | [6] 0.066 | [7] -0.013 | [8] 0.047 | [9] -0.063 | [10] 0.055 | [11] 0.054 | [12] 0.016 | [13] -0.014 | [14] 0.066 | [15] 0.001 | [16] 0.01 | [17] 0.07 | [18] 0.048 | [19] -0.018 | [20] 0.059

PTPN1 (UniProt P18031)
Chain of UniProt P18031 (P18031 whole entry, looked up): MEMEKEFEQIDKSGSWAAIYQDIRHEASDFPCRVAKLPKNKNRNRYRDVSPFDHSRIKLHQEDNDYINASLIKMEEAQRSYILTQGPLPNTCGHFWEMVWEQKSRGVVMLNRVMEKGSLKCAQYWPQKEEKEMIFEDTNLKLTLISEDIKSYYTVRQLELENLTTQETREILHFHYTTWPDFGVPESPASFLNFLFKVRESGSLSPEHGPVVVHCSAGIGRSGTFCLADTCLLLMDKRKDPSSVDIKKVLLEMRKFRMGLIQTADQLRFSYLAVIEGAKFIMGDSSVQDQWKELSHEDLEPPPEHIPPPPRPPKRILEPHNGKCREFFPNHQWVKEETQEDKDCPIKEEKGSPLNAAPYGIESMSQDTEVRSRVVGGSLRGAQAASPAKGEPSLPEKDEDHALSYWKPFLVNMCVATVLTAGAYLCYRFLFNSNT
inactive: [1] -0.007 | [2] 0.065 | [3] -0.015 | [4] 0.025 | [5] -0.011 | [6] -0.005 | [7] -0.019 | [8] 0.027 | [9] -0.017 | [10] 0.024 | [11] -0.003 | [12] -0.024 | [13] 0.018 | [14] 0.024 | [15] 0.006 | [16] -0.005 | [17] -0.002 | [18] 0.006 | [19] 0.049 | [20] 0.016

Reference: the supplement of paper PMC10849652
